# Data from publication PMC11062922 (Nature Chemical Biology, 2023).
# Like-named read-outs stand apart in the source and are kept apart here.
# Key:
# Set-up in all cases: species or system human, MV4-11 + K-562 + COLO205 + SK-N-BE2 + OVCAR-8
# [1] = tested on: ACVR1B; details: read-out: apparent Kd, n = 1
# [2] = tested on: PKN3; details: read-out: apparent Kd; compound concentrations:100 nM and 1000 nM (sheet 'Samples'); n = 1
# [3] = tested on: PRKD2; details: read-out: apparent Kd; compound concentrations:100 nM and 1000 nM (sheet 'Samples'); n = 1
# [4] = tested on: PRKD3; details: read-out: apparent Kd; compound concentrations:100 nM and 1000 nM (sheet 'Samples'); n = 1
# [5] = tested on: ACVR1; details: read-out: apparent Kd; compound concentrations: 100 nM and 1000 nM (sheet 'Samples'), CATDS: 7.6276409382360397E-2; n = 1
# [6] = tested on: ACVR2B; details: read-out: apparent Kd, compound concentrations: 100 nM and 1000 nM (sheet 'Samples'), n = 1
# [7] = tested on: BCR; details: read-out: apparent Kd; compound concentrations: 100 nM and 1000 nM (sheet 'Samples'), CATDS: 7.0620023573944493E-2; n = 1
# [8] = tested on: FLT3; details: read-out: apparent Kd, compound concentrations: 100 nM and 1000 nM (sheet 'Samples'), n = 1
# [9] = tested on: FLT4; details: read-out: apparent Kd, compound concentrations: 100 nM and 1000 nM (sheet 'Samples'), n = 1
# [10] = tested on: FRK; details: read-out: apparent Kd; compound concentrations: 100 nM and 1000 nM (sheet 'Samples'), CATDS: 7.6735011828902105E-2; n = 1
# [11] = tested on: FYN; details: read-out: apparent Kd; compound concentrations: 100 nM and 1000 nM (sheet 'Samples'), CATDS: 5.82468241174715E-2; n = 1
# [12] = tested on: GAK; details: read-out: apparent Kd; compound concentrations: 100 nM and 1000 nM (sheet 'Samples'), CATDS: 5.5943535710341101E-2; n = 1
# [13] = tested on: IRAK3; details: read-out: apparent Kd; compound concentrations: 100 nM and 1000 nM (sheet 'Samples'), CATDS: 6.2537206863604394E-2; n = 1
# [14] = tested on: PIP4K2C; details: read-out: apparent Kd; compound concentrations: 100 nM and 1000 nM (sheet 'Samples'), CATDS: 5.2092814624207201E-2; n = 1
# [15] = tested on: RET; details: read-out: apparent Kd, compound concentrations: 100 nM and 1000 nM (sheet 'Samples'), n = 1
# [16] = tested on: RIPK2; details: read-out: apparent Kd; compound concentrations: 100 nM and 1000 nM (sheet 'Samples'), CATDS: 0.18233295125810001; n = 1
# [17] = tested on: STK11; details: read-out: apparent Kd; compound concentrations: 100 nM and 1000 nM (sheet 'Samples'), CATDS: 4.7078768974871503E-2; n = 1
# [18] = tested on: TGFBR2; details: read-out: apparent Kd; compound concentrations: 100 nM and 1000 nM (sheet 'Samples'), CATDS: 0.25024360667503898; n = 1
# [19] = tested on: DDR1; details: read-out: apparent Kd; compound concentrations: 100 nM and 1000 nM (sheet 'Samples'), CATDS: 0.15549636172905901; n = 1
# [20] = tested on: JAK2; details: read-out: apparent Kd; compound concentrations: 100 nM and 1000 nM (sheet 'Samples'), CATDS: 0.70328815445029103; n = 1
# [21] = tested on: MAPK14; details: read-out: apparent Kd; compound concentrations: 100 nM and 1000 nM (sheet 'Samples'), CATDS: 0.189242383322658; n = 1
# [22] = tested on: NLK; details: read-out: apparent Kd; compound concentrations: 100 nM and 1000 nM (sheet 'Samples'), CATDS: 0.152320021786015; n = 1
# [23] = tested on: AURKA; details: read-out: apparent Kd; compound concentrations: 100 nM and 1000 nM (sheet 'Samples'), CATDS: 0.17816442953383199; n = 1
# [24] = tested on: AURKB; details: read-out: apparent Kd; compound concentrations: 100 nM and 1000 nM (sheet 'Samples'), CATDS: 0.16275021162643; n = 1
# [25] = tested on: CDKL5; details: read-out: apparent Kd; compound concentrations: 100 nM and 1000 nM (sheet 'Samples'), CATDS: 3.9289785265400001E-2; n = 1
# [26] = tested on: FGFR1; details: read-out: apparent Kd; compound concentrations: 100 nM and 1000 nM (sheet 'Samples'), CATDS: 3.3147223570266997E-2; n = 1
# [27] = tested on: GSK3A; details: read-out: apparent Kd; compound concentrations: 100 nM and 1000 nM (sheet 'Samples'), CATDS: 0.17602991696345399; n = 1
# [28] = tested on: GSK3B; details: read-out: apparent Kd; compound concentrations: 100 nM and 1000 nM (sheet 'Samples'), CATDS: 0.14122707507865501; n = 1
# [29] = tested on: MAP3K1; details: read-out: apparent Kd; compound concentrations: 100 nM and 1000 nM (sheet 'Samples'), CATDS: 3.7364470577418298E-2; n = 1
# [30] = tested on: MAP3K5; details: read-out: apparent Kd; compound concentrations: 100 nM and 1000 nM (sheet 'Samples'), CATDS: 2.9017198987143701E-2; n = 1
# [31] = tested on: MAPK10; details: read-out: apparent Kd; compound concentrations: 100 nM and 1000 nM (sheet 'Samples'), CATDS: 3.1635267678624499E-2; n = 1
# [32] = tested on: MAPK9; details: read-out: apparent Kd; compound concentrations: 100 nM and 1000 nM (sheet 'Samples'), CATDS: 4.3387929743655899E-2; n = 1
# [33] = tested on: NQO2; details: read-out: apparent Kd; compound concentrations: 100 nM and 1000 nM (sheet 'Samples'), CATDS: 5.8964681911963503E-2; n = 1
# [34] = tested on: NUAK1; details: read-out: apparent Kd; compound concentrations: 100 nM and 1000 nM (sheet 'Samples'), CATDS: 3.13847647871121E-2; n = 1
# [35] = tested on: PLK4; details: read-out: apparent Kd; compound concentrations: 100 nM and 1000 nM (sheet 'Samples'), CATDS: 5.2678675037883101E-2; n = 1
# [36] = tested on: PRKAA2; details: read-out: apparent Kd; compound concentrations: 100 nM and 1000 nM (sheet 'Samples'), CATDS: 3.01302788001056E-2; n = 1
# [37] = tested on: SLK; details: read-out: apparent Kd; compound concentrations: 100 nM and 1000 nM (sheet 'Samples'), CATDS: 2.96585498316322E-2; n = 1
# [38] = tested on: STK10; details: read-out: apparent Kd; compound concentrations: 100 nM and 1000 nM (sheet 'Samples'), CATDS: 4.4384834768784902E-2; n = 1
# [39] = tested on: STK16; details: read-out: apparent Kd; compound concentrations: 100 nM and 1000 nM (sheet 'Samples'), CATDS: 3.04344636095151E-2; n = 1
# [40] = tested on: TEC; details: read-out: apparent Kd; compound concentrations: 100 nM and 1000 nM (sheet 'Samples'), CATDS: 3.6245892865131898E-2; n = 1
# [41] = tested on: TTN; details: read-out: apparent Kd; compound concentrations: 100 nM and 1000 nM (sheet 'Samples'), CATDS: 3.6738161320686101E-2; n = 1
compound,measurement,setting,value
COc1ccc2nc(-c3cccc(C)n3)nc(Nc3ccncc3)c2c1 [GSK204919_KCGS],potency estimated from few doses,[1]; compound concentrations:100 nM and 1000 nM (sheet 'Samples'),0.0613 µM
same,potency estimated from few doses,[2],0.647 µM
same,potency estimated from few doses,[3],0.0126 µM
same,potency estimated from few doses,[4],0.00821 µM
Cc1ccc(Nc2ccnc(Nc3cccc(C(N)=O)c3)n2)cc1O.Cl [GW575808A],potency estimated from few doses,[5],0.534 µM
same,potency estimated from few doses,[6]; CATDS: 0.210677427457096,0.077 µM
same,potency estimated from few doses,[7],0.645 µM
same,potency estimated from few doses,[8]; CATDS: 5.3612696826146597E-2,1.45 µM
same,potency estimated from few doses,[9]; CATDS: 5.6175855360763499E-2,1.24 µM
same,potency estimated from few doses,[10],0.526 µM
same,potency estimated from few doses,[11],1.1 µM
same,potency estimated from few doses,[12],1.25 µM
same,potency estimated from few doses,[13],0.894 µM
same,potency estimated from few doses,[14],1.61 µM
same,potency estimated from few doses,[15]; CATDS: 7.3825490143618097E-2,0.578 µM
same,potency estimated from few doses,[16],0.0969 µM
same,potency estimated from few doses,[17],2.43 µM
same,potency estimated from few doses,[18],0.0594 µM
COc1ccc(-c2nn3ncccc3c2-c2ccnc(Nc3ccc(F)c(F)c3)n2)cc1 [GW827396X],potency estimated from few doses,"[1]; compound concentrations: 100 nM and 1000 nM (sheet 'Samples'), CATDS: 0.188759897575135",1.02 µM
same,potency estimated from few doses,[19],1.77 µM
same,potency estimated from few doses,[20],0.073 µM
same,potency estimated from few doses,[21],1.01 µM
same,potency estimated from few doses,[22],1.9 µM
Cc1[nH]nc2c1N=C(c1ccccc1F)c1cc(C(N)=O)ccc1N2 [RO0282586-000],potency estimated from few doses,[6]; CATDS: 3.5760557024692601E-2,1 µM
same,potency estimated from few doses,[23],0.03 µM
same,potency estimated from few doses,[24],0.0345 µM
same,potency estimated from few doses,[25],0.749 µM
same,potency estimated from few doses,[26],1.3 µM
same,potency estimated from few doses,[8]; CATDS: 3.2008123306219403E-2,1.48 µM
same,potency estimated from few doses,[9]; CATDS: 9.9526112559891702E-2,0.0828 µM
same,potency estimated from few doses,[27],0.0305 µM
same,potency estimated from few doses,[28],0.0436 µM
same,potency estimated from few doses,[29],0.873 µM
same,potency estimated from few doses,[30],2.23 µM
same,potency estimated from few doses,[31],1.55 µM
same,potency estimated from few doses,[32],0.564 µM
same,potency estimated from few doses,[33],0.259 µM
same,potency estimated from few doses,[34],1.6 µM
same,potency estimated from few doses,[35],0.34 µM
same,potency estimated from few doses,[36],1.89 µM
same,potency estimated from few doses,[15]; CATDS: 5.3147422630729399E-2,0.333 µM
same,potency estimated from few doses,[37],2.02 µM
same,potency estimated from few doses,[38],0.53 µM
same,potency estimated from few doses,[39],1.81 µM
same,potency estimated from few doses,[40],0.96 µM
same,potency estimated from few doses,[41],0.92 µM
